“And” between values parts separate entries of the source, which are not always exact repeats. Equal values may be shown once. Among all 360,000 compounds or so, about 2,600 (0.72%) were called active. Another 5% or so got no clear call; they are omitted. Calls come from the whole dose curve; as a rule, active = well fitted inhibition curve with a large enough effect; inconclusive = small, poorly fitted or top-dose-only effect; inactive = no such curve, though single readings can be large or run the other way. What follows is part of a selection rich in actives, with near analogues and random picks from the rest. Where a structure was tested more than once in an assay, its records may differ in their call.
Test: Primary qHTS for Inhibitors of ATXN expression; note: nearly all actives have a fitted effect of over 55% in size
Conditions: HEK-293 ATXN2-luciferase reporter, luminescence, 24 h; series mostly up to 57 µM; activity change, negative = inhibition: at the top concentration
Summary of the method: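 ATXN2-luciferase reporter cells (luciferase flanked by upstream and downstream ATXN2 gene portions) were treated 24 h at 37 °C with compounds at up to 57 uM. SteadyGlo luminescence gave expression; GF-AFC fluorescence gave viability.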
% is set by controls: 0 for no effect and ±100 for the full control effect; potency is the fitted concentration of half-maximal effect.

For `COC1C(CO)OC(n2cnc3c(=S)nc(N)[nH]c32)C1O` (configuration not stated), which “activity change, negative = inhibition” value is on record?
Its value is -17% (inactive).

Which “activity change, negative = inhibition” value does the source give for `Cc1cc(NC(=O)CCC(=O)N(c2cccc(F)c2)C(C(=O)NC2CCCC2)c2ccncc2)no1` (configuration not stated) here?
Its value is -5.11% (inactive).

With `CC1(C)[C@H](O[C@H]2O[C@H](C(=O)O)[C@@H](O)[C@H](O)[C@H]2O[C@@H]2O[C@H](C(=O)O)[C@@H](O)[C@H](O)[C@H]2O)CC[C@@]2(C)[C@H]1CC[C@]1(C)[C@H]2C(=O)C=C2[C@H]3C[C@@](C)(C(=O)O)CC[C@]3(C)CC[C@]21C` as the molecule, how does the “activity change, negative = inhibition” value read?
The value was -2.97% (inactive).

With `CCc1ccc(CNC(=O)C2CCN(c3nnc(C)c4c(C)n(-c5ccc(C)cc5)nc34)CC2)cc1` as the molecule, how does the Potency read?
The Potency was 31.6 µM (active).

Which “activity change, negative = inhibition” value does the source give for `N#Cc1ccccc1Cn1cnc2nc3c(cc2c1=O)CCCC3` here?
The value was 15.7% (inactive).

For `COc1ccccc1CNC(=O)c1ccc(NC(=O)N2CC(C)Sc3ccccc32)cc1` (configuration not stated), which “activity change, negative = inhibition” value is on record?
The value was 0.839% (inactive).

With `CCCCOc1ccc(CN2C(=O)C(=O)c3cc(Br)cc(C)c32)cc1OC` as the molecule, how does the Potency read?
Its Potency is 31.6 µM (active).

Which “activity change, negative = inhibition” value does the source give for `COc1ccc(/C=C2\SC(=O)N(CCC(=O)NCCCn3ccnc3)C2=O)cc1` here?
The value was 19.2% (inactive).

With `CCOC(=O)c1c(C)oc2nc(C)nc(Nc3ccc(CC)cc3)c12` as the molecule, how does the “activity change, negative = inhibition” value read?
The value was 12.1% (inactive).

Which “activity change, negative = inhibition” value does the source give for `COc1cc(/C=N/NC(=O)c2cc(-c3ccccc3C)nc3ccccc23)cc(OC)c1O` here?
The value was 1.95% (inactive).

Which “activity change, negative = inhibition” value does the source give for `CC(C)OCCCn1c(SCC(=O)c2ccccc2)nc2c(sc3ccccc32)c1=O` here?
Its value is -1.85% (inactive).

With `Cc1ccc(-c2nc(S(=O)(=O)c3ccc(C)cc3)c(N3CCCCCC3)o2)cc1` as the molecule, how does the “activity change, negative = inhibition” value read?
Its value is -8.34% (inactive).

With `COc1ccc(-c2nnc(SCC(=O)Nc3ccccc3C)o2)cc1OC` as the molecule, how does the “activity change, negative = inhibition” value read?
The value was 8.7% (inactive).

Which “activity change, negative = inhibition” value does the source give for `COc1cccc(C(=O)NCC(=O)OCc2cc(=O)n3ccsc3n2)c1` here?
The value was -2.63% (inactive).

For `O=C(CN1C(=O)c2ccccc2S1(=O)=O)N1CCc2ccccc21`, which Potency is on record?
The Potency was 2.51 µM (active).

Which “activity change, negative = inhibition” value does the source give for `Cc1ccc(CNC(=O)CCc2c(C)nc3c(c(C)nn3-c3ccccc3)c2C)cc1` here?
The value was 5.92% (inactive).

For `CN(O)C(=S)c1ccccc1`, which Potency is on record?
The Potency was 3.98 µM (active).

For `Cc1c2cnn(-c3ccccc3)c(=O)c2c(C)n1C(C)C(=O)Nc1ccc(Br)cc1F` (configuration not stated), which “activity change, negative = inhibition” value is on record?
The value was 4.24% (inactive).

Which “activity change, negative = inhibition” value does the source give for `COc1ccc(NC(=O)CSC2=Nc3ccccc3C3=NC(CC(=O)NCc4ccccc4OC)C(=O)N23)cc1Cl` (configuration not stated) here?
The value was -5.85% (inactive).

Which “activity change, negative = inhibition” value does the source give for `O=C(NC(c1ccc(Cl)cc1)c1cnccn1)C1CCN(Cc2ccc(Cl)cc2)CC1` (configuration not stated) here?
The value was -9.15% (inactive).

For `CN(Cc1ccc(F)cc1)C(=O)CN1C(=O)c2ccccc2S1(=O)=O`, which “activity change, negative = inhibition” value is on record?
Its value is 20.2% (inactive).

With `Cc1ccccc1CSCCNC(=O)C1CCN(S(=O)(=O)Cc2ccccc2)CC1` as the molecule, how does the “activity change, negative = inhibition” value read?
Its value is -4.49% (inactive).

With `CC(C)(C)CC(C)(C)NCC(O)COCCOc1ccc(Br)cc1` (configuration not stated) as the molecule, how does the Potency read?
The Potency was 22.4 µM (active).

With `CCCCNC(=O)C1CCCN(c2nnc(C)c3c(C)n(-c4ccc(Cl)cc4)nc23)C1` (configuration not stated) as the molecule, how does the “activity change, negative = inhibition” value read?
Its value is -7.69% (inactive).

Which “activity change, negative = inhibition” value does the source give for `Cc1ccc(S(=O)(=O)c2nc(-c3cccs3)oc2NCc2cccnc2)cc1` here?
Its value is -0.794% (inactive).

Which “activity change, negative = inhibition” value does the source give for `CN1C(=O)C[C@H](C(=O)N[C@@H](Cc2cnc[nH]2)C(=O)N2CCC[C@@H]2C(N)=O)NC1=O` here?
Its value is 2.37% (inactive).

With `CC(Oc1ccc(Br)cc1)C(=O)NC1CCCCCC1` (configuration not stated) as the molecule, how does the “activity change, negative = inhibition” value read?
Its value is -17.4% (inactive).

For `O=C1c2c(O)cccc2[C@@H]([C@@H]2O[C@H](CO)[C@@H](O)[C@H](O)[C@H]2O)c2cc(CO)cc(O)c21`, which “activity change, negative = inhibition” value is on record?
The value was 10.2% (inactive).

For `CCCS(=O)(=O)N1CCC(n2c(C(F)(F)F)nc3cccnc32)CC1`, which “activity change, negative = inhibition” value is on record?
Its value is -14.9% (inactive).

For `O=C(CSc1oc(-c2ccco2)nc1S(=O)(=O)c1ccc(Cl)cc1)c1ccccc1`, which “activity change, negative = inhibition” value is on record?
The value was -10.6% (inactive).

With `CC(C)(C)NC(=O)NC(=O)COC(=O)Cc1ccc(Cl)cc1Cl` as the molecule, how does the “activity change, negative = inhibition” value read?
The value was -25.1% (inactive).

For `COc1ccc(C(=O)COC(=O)CCCC(=O)Nc2cc(C(F)(F)F)ccc2Cl)cc1`, which “activity change, negative = inhibition” value is on record?
Its value is 12% (inactive).

Which “activity change, negative = inhibition” value does the source give for `Cc1cc(C)cc(Nc2ncnc3onc(-c4ccc(F)cc4)c23)c1` here?
Its value is -1.61% (inactive).

With `CC(=O)c1cccc(NC(=O)c2nc(-c3ccccc3)n(-c3cccc(C)c3)n2)c1` as the molecule, how does the “activity change, negative = inhibition” value read?
The value was -32.6% (inactive).

With `CCCCS(=O)(=O)c1oc(-c2cccs2)nc1S(=O)(=O)c1ccccc1` as the molecule, how does the Potency read?
The Potency was 3.16 µM (active).

For `COC(=O)c1nc(NC(=O)c2ccccc2)n[nH]1`, which “activity change, negative = inhibition” value is on record?
Its value is -7.98% (inactive).

Which Potency does the source give for `CCCCN(CCCC)CCC(O)c1cc2c(Cl)cc(Cl)cc2c2cc(C(F)(F)F)ccc12` (configuration not stated) here?
Its Potency is “inactive and 31.6 µM (active)”.

For `CCN(CC)CCC(c1ccc2c(c1)OCO2)c1c(OC)cc(OC)c2c(-c3ccccc3)cc(=O)oc12` (configuration not stated), which Potency is on record?
Its Potency is 31.6 µM (active).

For `CCOC(=O)c1cnc(-n2nc(C)cc2C)nc1NNc1cc(C)nc(-c2ccccc2)n1`, which Potency is on record?
Its Potency is 7.08 µM (active).

With `COc1ccc(CNc2nc(-c3ccccc3)nn2C(=O)c2ccccc2OC)cc1` as the molecule, how does the “activity change, negative = inhibition” value read?
Its value is 11.6% (inactive).

Which Potency does the source give for `CN(C)C(=O)c1cccc(-c2cnc3c(NC=O)cc(-c4ccc(F)cc4)cn23)c1` here?
The Potency was 25.1 µM (active).

Which “activity change, negative = inhibition” value does the source give for `CSc1nc(-c2ccccc2Cl)nc2c1Cc1c(CO)cnc(C)c1O2` here?
The value was -8.24% (inactive).

With `COc1cc(NS(=O)(=O)c2cccs2)cc(OC)c1` as the molecule, how does the “activity change, negative = inhibition” value read?
Its value is -1.37% (inactive).

Which “activity change, negative = inhibition” value does the source give for `CCOC(=O)N1CCN([N+]([O-])=NOc2ccc([N+](=O)[O-])cc2[N+](=O)[O-])CC1` here?
Its value is 16.8% (inactive).

With `Cc1cc(NC(=O)/C=C/C(=O)N(c2ccccc2C)C(C(=O)NC2CCCC2)c2ccc(F)cc2)no1` (configuration not stated) as the molecule, how does the Potency read?
Its Potency is 10 µM (active).

Which “activity change, negative = inhibition” value does the source give for `CCCCN(CC)C(=S)Nc1ccc2nc3n(c(=O)c2c1)CCCCC3` here?
The value was 1.25% (inactive).

With `O=C(Nc1ccc(O)c(-c2nc3ccccc3o2)c1)c1ccc(-c2cccc(Cl)c2)o1` as the molecule, how does the “activity change, negative = inhibition” value read?
The value was -8.53% (inactive).

Reference: PubChem BioAssay AID1745845 (National Center for Advancing Translational Sciences (NCATS), 2022)
